# Whole data set: some 25,000 sequences, median “ln(normalized median fluorescence intensity)” near 9.7, cut for the highest 2% near 11. This is one part of a sample in which the highest values are shown more often than they occur.
# Test system: PfAP2-HC AP2 domain (GST-tagged)
# Experiment: gcPBM binding intensity (ln(normalized median fluorescence intensity)); higher = stronger DNA binding
# Outline: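 An Agilent 4 × 180k array carrying primer-extended double-stranded 36-bp intergenic genomic probes and negative controls received GST-tagged P. falciparum DNA-binding domains expressed in E. coli, about 25 μg on average, for 1 h. The binding buffer contained 1× PBS, 1% milk, 0.2 mg/ml BSA, 0.5% salmon testes DNA and 0.03% Triton X-100. Binding intensity is the top Masliner-normalised natural-log median intensity across replicate spots of either probe orientation, read after Alexa488 anti-GST antibody staining and a 488 nm scan.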
row,Sequence,gcPBM binding intensity (ln)
1,AAAAAAAAATTAAAAACACACATATATATATATATA [CACACA_site1580],9.73
2,TACATATACAGACACACACACACACCCCCACAAAAA [CACACA_site495],10.8
3,TATATAAATATACATTGTACTCAACATTTTCATTAA [XGTACX_site3690],9.62
4,TTAACAAAGAAACACACACACACACCCAAAAAAAAA [CACACA_site516],10.6
5,GCATCTCATTTGTGATGTACTATATTATCCGTTTTT [XGTACX_site7576],9.71
6,AAAAAAAAAAAAGAAACACACATATATATATATATA [CACACA_site140],9.68
7,TTAAAGCACCCATGCACACACACAAAGGAAAAGAAA [CACACA_site233],10.2
8,TATATATTTTTATGTGTGCACTGTTTCATAAAAGAA,9.61
9,AAACATAAGAGACACACACACATATATAAATAAATA [CACACA_site7674],10.5
10,ATAAGAAAAAGACACACACACAAAAAAAAAAAAAAA [CACACA_site2828],10.2
11,TATAATAATCCACAAGCACACACACCCACATATATA [CACACA_site8343],11.3
12,AATGAACAGACGAGCACACACACACCCATATATATA [CACACA_site1018],10.9
13,TAATACTTAGAGAAAAGTACGTATGAACTTATGTAA [XGTACX_site5504],9.59
14,GTTATATTCCTACAGAGTACATAAAAATGCACATCA [XGTACX_site1948],9.54
15,CACCCATAGAAACACACACACGCATAAAAAAAAAAA [CACACA_site1513],10.7
16,ATATATATATATATGTGTACTAATAAGGTTAAATAA [XGTACX_site1535],9.85
17,ACAATTTACACTTAAACACACAAAAAAAAGTTATAT [CACACA_site7056],9.98
18,AGAAAGAAAGAATACACACACACATATATATATATC [CACACA_site3744],11.5
19,ACAAAACATATATTCTGTACATATATAATGGTGACT [XGTACX_site6796],9.77
20,TACATACATACATACACACACACATCTATATTTATA [CACACA_site6171],10.6

row,Sequence,gcPBM binding intensity (ln)
1,AAACTTGACGAACACACACACACATATATAAAAAAA [CACACA_site6494],11.5
2,ATATAGAAAATGCATACACACTTTATATATATATTT [CACACA_site4658],9.9
3,TATTTTTAATATTTTGCATGCAGTATTTTATAAAAT [TGCATGCA_site250],9.52
4,AAATATTTATAGGTTTGTACTTATAAATAAAAAAAA [XGTACX_site7360],9.5
5,AAAATAATTTTATAGTTGCACTATATCGTATACAAT,9.71
6,TATATATATATACCAACACACATACATATATATATA [CACACA_site8530],9.99
7,AAAAAAAAAAAAAACACACACACAAGAGTATATAAA [CACACA_site6580],11.1
8,ATATCATTAAAAGGATGTACATATGTGTATACAATA [XGTACX_site871],9.84
9,TATCATTGTTCATGCTTGCACTTTTGTTACTGTTCC [GTGCAC_site9425],9.87
10,TTTTTAGAAAGACATGCATGTAATAAAAATAAATAA [TGCATGCA_site685],9.82
11,CACGCGCACCAACACACACACACACCCATATATATA [CACACA_site2204],11.1
12,CGCACCCACAGACACACACACACATATATATATATA [CACACA_site2202],11.4
13,GAGATAAAATAAAACACACACATATATTTATATAAC [CACACA_site7098],10.9
14,TTGTTTTTTTTTTCTATAAGCATAAAAATGATATAA [XGTACX_negctrl_site356],9.27
15,TATTTAATGTGATACTTATATTATTTTATGATTAAA [GTGCAC_negctrl_site25],9.49
16,ATATCTTATATTATCACACACACACCCACAAAACAG [CACACA_site1464],11.5
17,AAAAAAAAAGATCACACACACATAAATATAAACAAA [CACACA_site5285],10.9
18,CATATATATAAATACACACACACACCCCTTATAATT [CACACA_site4064],10.6
19,TTGGGGTATCTTCCTATGCACACTTGTTATGTACTA [CACACA_site831],9.85
20,AAATATAAAAATAGCACACATATATACATATATATA [CACACA_site56],9.88

row,Sequence,gcPBM binding intensity (ln)
1,AACAATGTTGTACATACACACACACTAATAAAAAAT [CACACA_site8758],10.3
2,TAATTATGCGGACACACACACACACCCAACTAAAAA [CACACA_site5427],10.9
3,TAAAAAATAAAATAATGTACATATGAATTATATATT [XGTACX_site8398],9.68
4,TACAAATATGGACACACACACATATTTATATTTATA [CACACA_site6420],11
5,AAAAAAAAAAAACATACACACACATATATATATATA [CACACA_site8452],10.7
6,TAAAATAACTCACAAAGTACAAAAATAAGCATATGA [XGTACX_site7046],9.79
7,TATACAGACAGACACACACACATATATATATATATA [CACACA_site1734],10.2
8,ATATTATATAAATACACACACACATGCATGCACATA [CACACA_site4236],11.2
9,CAAAACATTTTATCTACACACATATATAAATAAATA [CACACA_site3220],9.77
10,ATATATATTTATTTATGTACGAATAAATTTACGAAT [XGTACX_site5190],9.51
11,AAAAAAAAAACAAATACACACGCACCCAAAAAAAAA [CACACA_site8166],10.2
12,ACCATATAAATAAACACACACACACCGATATATATA [CACACA_site5310],10.6
13,AGAAGCATACATCAAGCACACACACCCACACCCACA [CACACA_site8014],11.4
14,TTAATATAAGCAAATACACACACACCGATATATATA [CACACA_site9269],11.1
15,TAAGTATACTCATACACACACACACTAGAAAAAAAA [CACACA_site4397],10.4
16,TAAGAAATAAATAGTACACACATAGACACACGCACA [CACACA_site6821],10.7
17,TGGGAATAAAAACACACACACACACCGATATATATA [CACACA_site5875],11.3
18,CACGCATACAGACACACACACACACCCATATATATA [CACACA_site636],10.6
